Source: PubChem BioAssay (several laboratories)
GDH-TPI counter – GDH-TPI coupled enzyme inhibition counter-screen | GDH-TPI coupled enzyme counterscreen, NADH absorbance | inhibition, % at 4.8 µM | 1.2% of 360,000 active | AID 588335; in the data active means inhibition above about 30%;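 further: 0% = DMSO wells and 100% = wells lacking the enzyme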
Mtb betalactam – beta-lactam sensitization of Mtb H37Rv | inhibition, % at 25 µM | AID 434955 | 0.27% of 330,000 active | M. tuberculosis H37Rv growth with meropenem, percent inhibition; call rule not given here;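 further: growth measured after seven days incubation then overnight dye step; 0% = bacteria only wells and 100% = bacteria with antibiotic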
UGM FP inh – Mtb UDP-galactopyranose mutase inhibition. purified UGM, fluorescence polarization probe displacement. P9WIQ1. 0.06% of 320,000 active. inhibition, % at 10 µM; in the data active means inhibition above about 10%, passing the limit was not always enough
Target sequence (P9WIQ1 whole entry, looked up): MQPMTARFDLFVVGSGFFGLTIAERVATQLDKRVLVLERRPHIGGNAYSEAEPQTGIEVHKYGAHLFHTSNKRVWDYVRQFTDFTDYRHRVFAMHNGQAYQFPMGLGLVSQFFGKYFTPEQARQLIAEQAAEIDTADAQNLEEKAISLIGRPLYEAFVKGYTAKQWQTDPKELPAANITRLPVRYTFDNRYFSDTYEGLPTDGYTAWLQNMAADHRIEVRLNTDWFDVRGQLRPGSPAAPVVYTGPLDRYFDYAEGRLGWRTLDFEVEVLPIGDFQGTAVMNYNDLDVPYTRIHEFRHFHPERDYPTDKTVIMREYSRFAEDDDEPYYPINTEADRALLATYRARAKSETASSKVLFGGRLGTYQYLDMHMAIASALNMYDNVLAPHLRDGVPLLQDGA
Mtb FBA inh – inhibits M. tuberculosis FBA enzyme; 2.3% of 360,000 active; AID 588726; inhibition, % at 1 µM; P9WQA3; purified M. tuberculosis FBA, fluorescence read-out; in the data active means inhibition above about 27%;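 further: 0% = vehicle and 100% = reference inhibitor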
Rv3671c protease – inhibits the M. tuberculosis serine protease Rv3671c; inhibition, % at 5.96 µM; 0.048% of 320,000 active; P9WHR9; in the data active means inhibition above about 38%;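 further: extracellular domain of Rv3671c used as enzyme; 0% = enzyme with DMSO and 100% = no enzyme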
FadD28 binding – M. tuberculosis FadD28 bisubstrate binding inhibition | inhibition, % at 12.5 µM | FadD28 bisubstrate probe binding, fluorescence polarization | AID 588549 | 0.22% of 360,000 active; in the data active means inhibition above about 8.5%, passing the limit was not always enough
An asterisk follows results filed as active; ? = inconclusive; · = not tested or not shown; + = active, no number. The list is not random: actives were taken first. Their share in the collection is about 3.7%.

SMILES	GDH-TPI counter	Mtb betalactam	UGM FP inh	Mtb FBA inh	Rv3671c protease	FadD28 binding
CC(=O)Nc1ccccc1-c1cccc2nccn12	6	·	·	125*	·	-4
COCCn1c(=O)[nH]c(=O)c2c(C(F)(F)F)cc(-c3cccs3)nc21	14	2	-2	+	-2	0
O=C(Nc1cccc(-c2cn3cccnc3n2)c1)c1ccco1	24	-2	0	+	5	-2
OC[C@@H]1CN(Cc2ccc(-c3ccccc3)cc2)C[C@H](n2cnc3c(NC4CC4)ncnc32)O1	-1	·	·	-2	·	-4
COCCNC(=O)c1cc2c3ccccc3n(C)c2s1	47*	7	-2	3	2	0
CCn1c(=O)c2cc(C(=O)N(C)c3cc(C)ccc3OC)sc2c2ccccc21	32*	-10	-2	7	-6	-10
O=C(/C=C/c1ccc(F)cc1)Nc1ccc2[nH]c(=O)[nH]c2c1	42*	3	0	2	14	-1
CCCc1cc(=O)oc2cc(C)cc(OCc3nn[nH]n3)c12	9	-11	-1	128*	4	-1
Cc1noc(C)c1CSCC(=O)Nc1ccccc1N1CCCCC1	-5	1	-2	1	5	-2
C[C@H]1CN([C@@H](C)CO)C(=O)CCCn2cc(nn2)CO[C@@H]1CN(C)C(=O)Cc1ccccc1	-5	·	·	2	·	0
Cc1c(-c2cccc(NC(=O)c3cccs3)c2)nc2ncccn12	11	4	-3	+	1	-7
CCOC(=O)C1(C)CCN1C(=O)c1ccccc1C(F)(F)F (configuration not stated)	6	·	·	3	·	0
CCS(=O)(=O)Nc1ccc(C(=O)CC2(O)C(=O)Nc3ccccc32)cc1 (configuration not stated)	39*	?	1	-2	-2	-2
Cc1c(C)n(C)c2ccc(C(=O)NCc3cccs3)cc12	2	6	-2	4	-22	12*
COc1ccc(S(=O)(=O)NC(=O)C2(C)CCN2C(=O)COc2ccc(Cl)cc2)cc1OC (configuration not stated)	3	·	·	0	·	-4
Cc1cc(=O)oc2cc(OCC(O)CN3CCN(c4ccccc4)CC3)ccc12 (configuration not stated)	25	-6	·	20	-5	-3
CCc1nnc(NS(=O)(=O)c2ccc(NC(=O)/C=C/c3ccc(OC)cc3OC)cc2)s1	40*	-2	0	4	-64	-17
CCOP(=S)(OCC)Oc1ccc2c(C)c(Cl)c(=O)oc2c1	10	·	·	9	·	-4
O=C1/C(=C/c2ccc(O)c([N+](=O)[O-])c2)SC(=S)N1Cc1ccccc1	3	6	-1	-3	-9	2
COC(=O)c1ccccc1N/C=C1\CCc2c(c(C)nn2-c2ccccn2)C1=O	32*	15	0	9	-10	0
CCCCN(C=O)c1c(CC)nc2c(OCc3ccc(S(C)(=O)=O)cc3)cccn12	-7	·	·	2	·	-3
NC(=O)COc1ccc2cc(-c3ccccc3)c(=O)oc2c1	31*	83	1	+	2	-1
Cc1ccc(S(=O)(=O)N2CCOCC2)cc1C(=O)OCC(=O)NCCc1ccc(F)cc1	5	-7	2	3	0	-2
O=C(COc1ccc(Cl)cc1)N1CCN(S(=O)(=O)c2cc(F)ccc2F)CC1	8	·	·	3	·	-2
Cc1nn(Cc2ccccc2Cl)c(C)c1NC(=O)c1nc2ncccn2n1	37*	4	2	0	-1	-5
COc1ccc(C(C)(O)c2nc(-c3ccc(OC)nc3)cs2)cc1 (configuration not stated)	0	·	·	-1	·	-2
Cc1cc(O)c(C)c(O)c1/C=N/NC(=O)c1cccnc1	31*	8	4	-2	24	-3
CCOc1ccc(NC(=S)Nc2cccc3cnccc23)cc1	-1	95	2	1	-6	2
CN1C/C(=C/c2ccccc2[N+](=O)[O-])C(=O)/C(=C\c2ccccc2[N+](=O)[O-])C1	11	·	·	4	·	-1
